15-hLO-2 inh: blocks human 15-lipoxygenase 2 activity. 110,000 tested, 0.56% active. purified 15hLO-2, xylenol orange hydroperoxide absorbance. Potency, µM (series often up to 57.1 µM), for the others: top-dose activity change, negative = inhibition, hits mostly inhibitors; note: potency is the fitted concentration of half-maximal effect; nearly all actives have a fitted effect of over 60% in size
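Purified human 15hLO-2 (50 nM) preincubated 15 min with compound, then 45 uM arachidonic acid for 90 min at RT in 25 mM Hepes pH 7.5, 0.01% Triton X-100. Hydroperoxide detected by Fe-xylenol orange; 573/405 nm absorbance ratio.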
HPGD block: HPGD (human) dehydrogenase inhibition; P15428; purified HPGD, NADH fluorescence kinetic, PGE2 substrate; Potency, µM, inactives show top-dose activity change, negative = inhibition, most hits filed as inhibitors; 150,000 tested, 4.3% active; AID 894; active = well fitted inhibition curve with a large enough effect, not every such curve was filed as active; inconclusive = small, poorly fitted or top-dose-only effect, or another doubt; inactive = no such curve, though single readings can be large or run the other way; note: potency is the fitted concentration of half-maximal effect
Target sequence (P15428 whole entry, looked up): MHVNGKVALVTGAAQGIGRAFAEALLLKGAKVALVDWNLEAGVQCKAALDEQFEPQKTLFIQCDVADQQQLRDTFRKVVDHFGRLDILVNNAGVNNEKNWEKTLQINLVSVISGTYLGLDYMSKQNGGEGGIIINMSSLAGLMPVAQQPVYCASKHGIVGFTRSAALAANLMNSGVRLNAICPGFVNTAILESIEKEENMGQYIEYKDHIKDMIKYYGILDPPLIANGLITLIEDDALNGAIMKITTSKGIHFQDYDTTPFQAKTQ
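20 nM HPGD preincubated 15 min at room temperature with compound in 50 mM Tris-HCl pH 8, 0.01% Tween 20. Started with 1 mM NAD+ and 30 uM prostaglandin E2; NADH fluorescence (360/450 nm) read 5 times over 30-s intervals, last minus first.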
IMPase cell inh: IMPase inhibition in cells. P97697. CHO-M1 cells, IP1 accumulation, HTRF TR-FRET ratio. inhibition (IP1 accumulation), % at 46.1 µM. 120,000 tested, under 10 active. AID 901; active = well fitted curve in the direction sought with a large enough effect in the signal ratio, not every such curve was filed as active; inconclusive = small, poorly fitted or top-dose-only effect, or a change in a side signal; inactive = no such curve, though single readings can be large or run the other way; the % refers to the signal ratio;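 note: cells stimulated with carbachol in lithium chloride buffer; plate controls were DMSO basal wells for no effect and reference inhibitor wells for full effect; higher means more IMPase inhibition seen as more IP1 and lower FRET ratio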
Target sequence (P97697 whole entry, looked up): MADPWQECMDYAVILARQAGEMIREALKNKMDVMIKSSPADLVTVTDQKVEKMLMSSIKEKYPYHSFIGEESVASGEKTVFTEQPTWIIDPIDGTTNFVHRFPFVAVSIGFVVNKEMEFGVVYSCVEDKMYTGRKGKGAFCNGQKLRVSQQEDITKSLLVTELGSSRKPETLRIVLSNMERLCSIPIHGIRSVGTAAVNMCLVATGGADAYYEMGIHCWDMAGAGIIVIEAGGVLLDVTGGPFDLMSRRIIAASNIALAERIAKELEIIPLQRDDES
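CHO-M1, 2000 cells/well, cultured 16–30 h; cpd up to 46 uM; carbachol (50 uM solution, stimulation buffer w/ 50 mM LiCl, pH 7.4), 30 min 37C; IP-One TR-FRET, 10 min RT; Ex 320/Em 665, 620; Hill-fit AC50.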
ALOX12 inhib: blocks human 12-lipoxygenase activity | Potency, µM (titrated, usually from 57.1 µM), without a hit: at the highest dose activity change, negative = inhibition, most hits filed as inhibitors | purified 12-hLO, xylenol orange hydroperoxide absorbance | 150,000 tested, 0.12% active | AID 1452; note: potency is the fitted concentration of half-maximal effect; nearly all actives have a fitted effect of over 55% in size
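Purified human 12hLO (150 nM final) was preincubated with compounds for 15 min at room temperature in 25 mM Hepes pH 7.0, 0.01% Triton X-100, then reacted with 40 uM arachidonic acid for 30 min. Hydroperoxide was detected with ferrous iron/xylenol orange.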
PNC assembly inh: inhibitors of perinucleolar compartment assembly. PC3M PTB-GFP, PNC prevalence imaging, 16 h; stronger effect = lower value. activity change (PNC), negative = inhibition, % at 10 µM. 140,000 tested, 3.1% active;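 active = readout at or below -70, meaning at least 70% loss of cells showing the perinucleolar compartment, a nuclear body marking cancer cells; inconclusive = readout between -30 and a set limit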;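 note: plate controls were DMSO wells for no effect and camptothecin positive control wells for full effect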
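Compounds are pinned in duplicate onto adhered PC3M cells stably expressing GFP-tagged PTB and incubated 16 h at 37 C. Cells are then fixed, nuclei stained with Hoechst, and PNC-positive cells counted.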
IMPase Li cell: cell-permeable IMPase inhibitors with lithium potentiation; CHO-M1 cells, IP1 TR-FRET (IP-One), carbachol + lithium; Potency, µM (series often up to 59.4 µM), for inactives: at the highest dose activity, negative = IMPase inhibition, actives largely listed as inhibitors; 210,000 tested, 0.35% active; AID 1457;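 note: IP1 builds up when IMPase is blocked and the TR-FRET signal falls; potency is the fitted concentration of half-maximal effect; plate controls were basal vehicle for no effect and high inhibitor control for full effect; nearly all actives have a fitted effect of over 50% in size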
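Lithium-sensitised IP1 accumulation assay; M1-expressing CHO cells treated 30 min at 37C with compound. Competitive antibody detection by time-resolved FRET followed a 10 min room-temperature lysis step.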
Starred values were filed as active, the others as inactive; ? = inconclusive; / = not tested or not shown; [ ] = remark or other dose. In the library only some 5.3% were active in any assay of this set; here they are far more common. Unless noted, calls come from the whole dose curve; as a rule, active = well fitted curve in the direction sought with a large enough effect; inconclusive = small, poorly fitted or top-dose-only effect, or another doubt; inactive = no such curve, though single readings can be large; an effect the other way counts as inactive or inconclusive. Unless noted, % is set by controls: 0 for no effect and ±100 for the full control effect.

SMILES	15-hLO-2 inh	HPGD block	IMPase cell inh	ALOX12 inhib	PNC assembly inh	IMPase Li cell
O=C(O)C1C2CCC(O2)C1C(=O)Nc1ccc(O)cc1 (configuration not stated)	/	-15.1%	/	-1.9%	89.8	9.5%
COc1ccccc1OC(C)C(=O)NNC(=S)NC1CCCC1 (configuration not stated)	/	/	/	/	/	12.0%
FC(F)(F)c1cccc(CNC(=S)Nc2ccccc2)c1	/	/	/	/	/	5.8%
COc1ccc(CCNC(=O)CN(C)S(=O)(=O)c2cccs2)cc1OC	3.6%	-5.5%	4.3	-0.5%	23.4	16.9%[38.3 µM]
O=C(OCc1nnc(-c2ccccc2)o1)c1ccc2c(c1)OCCO2	-3.2%	7.94µM*	6.6	6.3%	-6.4	5.6%[38.3 µM]
COC(=O)c1ccc(NC(=O)CSc2n[nH]c(CC(C)C)n2)cc1	/	/	-0.1	/	/	/
Cc1nc(NC(=O)C2CC3CCCC(C2)C3=O)sc1C (configuration not stated)	7.4%[2.29 µM]	-7.2%	3.0	3.6%	-122.4*	15.4%[38.3 µM]
COc1cc(C(=O)/C=C/Nc2ccc(NC(C)=O)cc2)cc(OC)c1OC	/	28.2µM*	/	0.4%	-95.2*	-8.0%
CCN1CCN(C(=O)c2sc3nc(C)nc(N4CCC(C)CC4)c3c2C)CC1	19.6%	-4.3%	-4.6	2.0%	-88.2*	28.5%[38.3 µM]
COC(=O)c1ccc(C2/C(=C(/O)c3ccc(OC(C)C)cc3)C(=O)C(=O)N2c2cc(C)on2)cc1 (configuration not stated)	0.4%	-16.0%	-15.4	3.8%	-13.5	10µM*
Cc1ccccc1-n1c(-c2csc3ccccc23)n[nH]c1=S	/	15.8µM*	/	2.0%	?	0.9%
Cn1ncc(Cl)c1C(=O)Nc1ccncc1	/	2.8%	0.0[0.0738 µM]	3.2%	?	-4.8%
CCOC(=O)c1c(C)[nH]c(C(=O)OCC(=O)c2c(N)n(C)c(=O)n(C)c2=O)c1C	/	/	/	/	/	3.5%
CCCc1nc2ccccc2n2c(-c3cccc(C)c3)c3c(=O)n(C)c(=O)n(C)c3c12	/	/	6.6	/	/	/
Cc1c(Cl)c(=O)oc2cc(OCC(=O)NCc3cccs3)ccc12	/	?	/	-1.7%	-108.4*	-13.9%
CCCc1nnc(NC(=O)Cn2c(=O)oc3cc(Br)ccc32)s1	2.9%	?	3.3	-0.5%	-10.2	-0.9%[38.3 µM]
CC(=O)n1nc(-c2cccc(C)c2)nc1SCC(=O)Nc1ccccc1	-4.7%	-18.1%	-6.4	3.6%	?	4.4%
Cc1ccc(NC(=O)CSc2nc(N)c3c4c(sc3n2)CSC(C)(C)C4)cc1	/	-29.1%	/	-22.4%	-92.6*	-4.3%
CCOC(=O)c1cc(NC(=O)Nc2ccc(OC)c(OC)c2)c(C)nc1C	-1.3%	-1.4%	-1.3	0.7%	-102.1*	3.6%[38.3 µM]
CNCCCOc1cc(C)cc(C)c1C	/	/	/	/	/	6.3%
Cc1ccc(NS(=O)(=O)c2cc([N+](=O)[O-])ccc2NNC(=S)Nc2cc(C)ccc2C)c(C)c1	/	7.94µM*	/	?	?	9.6%
O=C(/C=C/c1ccco1)NCC1(c2ccccc2)CCCC1	/	-9.8%	/	-3.6%	-109.2*	10.1%
CNc1ccc(/C=C2\COc3ccccc3C2=O)cc1[N+](=O)[O-]	0.9%	1.58µM*	-2.9	-2.4%	10.6	27.0%[38.3 µM]
COc1ccc(N2CC(C(=O)Nc3ccc(N4CCOCC4)cc3)CC2=O)cc1 (configuration not stated)	5.0%	-15.6%	-6.3	6.0%	-113.4*	2.9%[38.3 µM]
CC1CCN(c2c(NCC3CCC(C(=O)N4CCCC(C)C4)CC3)c(=O)c2=O)CC1 (configuration not stated)	0.9%	0.631µM*	0.5	2.5%	40.5	0.0%[38.3 µM]
SMILES	15-hLO-2 inh	HPGD block	IMPase cell inh	ALOX12 inhib	PNC assembly inh	IMPase Li cell
Cc1ccc(C(=O)Nc2cc(C)c(OCC(=O)N3CCOCC3)c(C)c2)cc1	-5.1%	-10.6%	0.0	3.0%	-25.4	27.6%[38.3 µM]
CC1CN(C(=O)c2ccc3c(c2)OCO3)CC(C)O1 (configuration not stated)	2.7%	25.1µM*	-2.9	-2.8%	?	17.0%[38.3 µM]
Cc1ccc(O)c(C(=O)c2cnc3c(c2)COc2ccc(C)cc2-3)c1	/	17.8µM*	14.4	-2.2%	?	24.0%
CC(C)c1ccc(C2Sc3ccccc3NC3=C2C(=O)c2ccccc23)cc1 (configuration not stated)	/	/	1.3	/	/	/
CS(=O)(=O)N1CCC2(CCCN(c3cccc(-c4ccccc4)c3)C2)CC1	-1.0%	-11.2%	/	-2.9%	/	-2.1%
COc1ccc(NC(=S)NNc2ccc([N+](=O)[O-])cc2S(=O)(=O)Nc2ccc(C)cc2C)cc1	/	14.1µM*	/	-14.9%	?	3.3%
O=C(NCc1ccc(F)cc1)N[C@@H](Cc1ccccc1)C(=O)O	-2.9%	-3.0%	-1.9	-4.5%	-126.9*	-4.7%[38.3 µM]
CC(C)CC(=O)NC(=S)Nc1ccccc1C(F)(F)F	/	?	/	-9.1%	8.0	6.6%
CCN1CCN(CCCN(Cc2ccco2)C(=S)Nc2ccc(Cl)c(C)c2)CC1	/	/	/	/	/	7.9%
O=c1c2ccccc2sn1-c1ccc(S(=O)(=O)N2CCCC2)cc1	0.398µM*	0.708µM*	2.6	?	-1.8	1.4%[38.3 µM]
CC(C)COC(=O)/C(C#N)=C/c1c[nH]c2ccccc12	/	-6.8%	4.1	0.9%	?	12.5%
O=C(c1ccc(N2CCCC2=O)cc1)N1CCOCC1	-3.2%	22.4µM*	-2.5	-2.1%	-85.5*	12.2%
O=C(CCCCCn1c(SCc2ccncc2)nc2ccccc2c1=O)NCc1ccco1	/	17.8µM*	22.7	-2.9%	-100.0*	20.1%
COC(=O)c1c[nH]n2c(=O)cc(C)nc12	9.5%	-21.3%	-5.8	-0.4%	-2.5	-1.6%[38.3 µM]
CS(C)(=O)=O	-1.7%	-14.4%	/	-5.5%	/	0.5%
CCC(C)(C)n1c(=O)[nH]c2c(c1=O)CCC2	1.9%	/	9.2	-1.7%	?	/
COCCNC(=O)c1cccc(Nc2nc(-c3ccccc3)c3cc(Cl)ccc3n2)c1	/	28.2µM*	7.3	2.4%	-18.6	9.1%
CN(C)C(=O)c1ccc(-c2nnc(NCc3ccccc3)c3ccccc23)cc1	/	2.51µM*	-2.2	-3.1%	24.1	10.4%
CC(C)CC(=O)NC(=S)Nc1ccc(NC(=O)c2cccs2)cc1	-17.6%	7.94µM*	9.3	-17.2%	33.8	24.2%[38.3 µM]
Cc1ccc(C(=O)CSC2=C(C#N)C(c3ccco3)C3=C(CC(C)(C)CC3=O)N2)cc1 (configuration not stated)	-27.5%	-9.9%	-3.9	-13.1%	-4.3	11.5%[38.3 µM]
COc1ccc2c(c1)c1nnc(SC)nc1n2C	-4.8%	-12.3%	2.8	-15.3%	-88.4*	0.1%[38.3 µM]
